Columns and labels:
Conditions in all cases: concentration: 1 μM, replicates: in singlicate; n = 1
HASPIN = test system: T1, HASPIN
T1 construct: gene GSG2

HCK = test system: HCK
HIPK1 = test system: HIPK1
HIPK2 = test system: HIPK2
HIPK3 = test system: HIPK3
HIPK4 = test system: HIPK4
HPK1 = test system: HPK1
HUNK = test system: HUNK
ICK = test system: ICK
IGF1R = test system: IGF1R
IKK-alpha = test system: T2, IKK-alpha
T2 construct: gene CHUK

IKK-beta = test system: T3, IKK-beta
T3 construct: gene IKBKB

IKK-epsilon = test system: T4, IKK-epsilon
T4 construct: gene IKBKE

INSRR = test system: INSRR
INSR = test system: INSR
IRAK1 = test system: IRAK1
IRAK3 = test system: IRAK3
IRAK4 = test system: IRAK4
ITK = test system: ITK
[1] = test system: JAK1(JH1domain-catalytic)
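Further: KINOMEscan kinase panel screen.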

Structure (SMILES) | %Inh (HASPIN) [%] | %Inh (HCK) [%] | %Inh (HIPK1) [%] | %Inh (HIPK2) [%] | %Inh (HIPK3) [%] | %Inh (HIPK4) [%] | %Inh (HPK1) [%] | %Inh (HUNK) [%] | %Inh (ICK) [%] | %Inh (IGF1R) [%] | %Inh (IKK-alpha) [%] | %Inh (IKK-beta) [%] | %Inh (IKK-epsilon) [%] | %Inh (INSRR) [%] | %Inh (INSR) [%] | %Inh (IRAK1) [%] | %Inh (IRAK3) [%] | %Inh (IRAK4) [%] | %Inh (ITK) [%] | %Inh [1] [%]
O=c1[nH]cc(-c2ccc(N3CCOCC3)cc2)c2sc(-c3cn[nH]c3)cc12 [GSK2276055] | 79 | 0 | 97.3 | 97.5 | 99 | 47 | 26 | 11 | 31 | 0 | 0 | 11 | 34 | 0 | 24 | 0 | 0 | 9 | 0 | 24
COc1cccc(NC(=O)NC2CCN(c3ccnc(Nc4cc(OC)c(OC)c(OC)c4)n3)C2)c1 (stereo not shown) [GSK1379763] | 0 | 0 | 0 | 0 | 85 | 0 | 76 | 0 | 18 | 0 | 0 | 6 | 12 | 0 | 0 | 73 | 86 | 27 | 25 | 0
C[C@@H](Oc1cc(-n2cnc3cc(-c4ccnc(NCCS(C)(=O)=O)c4)ccc32)sc1C(N)=O)c1ccccc1Cl [GSK907232] | 26 | 34 | 0 | 0 | 7 | 20 | 87 | 0 | 19 | 0 | 2 | 15 | 0 | 2 | 0 | 36 | 0 | 13 | 21 | 0
CC(C)c1nc(-c2cccc(NS(=O)(=O)c3c(F)cccc3F)c2F)c(-c2ccnc(Nc3ccc(N4CCOCC4)nc3)n2)s1 [GSK2008607] | 0 | 99.5 | 91.1 | 92.3 | 94.5 | 94.7 | 88 | 0 | 77 | 8 | 0 | 4 | 85 | 4 | 4 | 17 | 16 | 10 | 97.4 | 1
c1ccc(-c2n[nH]cc2Nc2ccnc3ccccc23)nc1 [GW694077] | 100 | 0 | 92.7 | 98.6 | 98.3 | 47 | 32 | 0 | 0 | 2 | 92.1 | 81 | 0 | 0 | 0 | 85 | 90.9 | 47 | 14 | 0
Nc1ncc(-c2cccnc2)c2scc(-c3ccc4c(c3)CCN4C(=O)Cc3ccccc3)c12 [GSK683281] | 0 | 25 | 20 | 0 | 35 | 0 | 63 | 34 | 8 | 0 | 0 | 11 | 46 | 0 | 0 | 10 | 17 | 5 | 18 | 19
COc1cccc(C(=O)Nc2cccc(Oc3ccc4nc(NC(=O)C5CC5)cn4n3)c2)c1 | 0 | 98.1 | 37 | 0 | 0 | 15 | 42 | 12 | 0 | 0 | 0 | 2 | 0 | 0 | 0 | 0 | 37 | 0 | 20 | 15
Oc1cc(Nc2ccnc3cc(I)ccc23)ccc1F [GW552771] | 28 | 76 | 42 | 59 | 20 | 10 | 37 | 2 | 0 | 0 | 31 | 19 | 0 | 0 | 0 | 50 | 25 | 11 | 0 | 4
COc1cc2c(cc1OCCN1CCNCC1)ncc1c3ccc(C#N)cc3[nH]c21 | 93.5 | 3 | 95.2 | 99.8 | 91.9 | 54 | 0 | 0 | 48 | 0 | 46 | 32 | 61 | 3 | 0 | 95.7 | 88 | 99.7 | 23 | 0
CC(=O)N1CCN(c2ccc(Nc3nccc(-c4sc(C(C)C)nc4-c4cccc(NS(=O)(=O)c5cccc(Cl)c5)c4)n3)cn2)CC1 [GSK1660437] | 0 | 83 | 40 | 5 | 35 | 82 | 36 | 0 | 0 | 0 | 0 | 0 | 20 | 25 | 8 | 0 | 0 | 0 | 20 | 0
Nc1n[nH]c2cnc(-c3ccccc3)cc12 [SB-642124] | 68 | 0 | 64 | 78 | 88 | 7 | 58 | 0 | 26 | 0 | 55 | 64 | 13 | 100 | 0 | 49 | 3 | 32 | 13 | 37
O=C(Nc1n[nH]c2cc(-c3ccoc3)ccc12)C1CC1 [SB-738481] | 27 | 0 | 57 | 65 | 58 | 46 | 7 | 0 | 94.8 | 0 | 0 | 0 | 0 | 0 | 0 | 0 | 0 | 0 | 0 | 0
O=C(Nc1cccc(-c2nn3ccccc3c2-c2ccnc(Nc3cccc(F)c3)n2)c1)c1c(F)ccc(F)c1Cl [GSK357952] | 0 | 99.1 | 0 | 13 | 1 | 51 | 13 | 0 | 3 | 17 | 0 | 0 | 65 | 19 | 8 | 83 | 0 | 84 | 12 | 0
Nc1ncc(-c2ccc3nccc(-c4ccncc4)c3c2)cc1S(=O)(=O)N1CCOCC1 [GSK1627798] | 50 | 0 | 37 | 15 | 25 | 76 | 49 | 0 | 36 | 35 | 21 | 9 | 11 | 15 | 35 | 31 | 73 | 16 | 11 | 3
COc1cc(Nc2nccc(-c3c(-c4cccc(NC(=O)c5c(F)cccc5F)c4)nn4ncccc34)n2)cc(OC)c1OC [GSK327238] | 0 | 96.6 | 0 | 0 | 18 | 29 | 82 | 12 | 4 | 95.8 | 0 | 0 | 23 | 93 | 64 | 0 | 74 | 0 | 5 | 17
COCCOCCOc1cc2ncc3c4ccc(C#N)cc4[nH]c3c2cc1OC | 18 | 4 | 90.3 | 87 | 87 | 32 | 7 | 0 | 41 | 2 | 30 | 30 | 60 | 0 | 0 | 96 | 75 | 99.9 | 39 | 0
CNC(=O)c1ccccc1Nc1nc(Nc2ccc(N3CCOCC3)cc2)ncc1Cl.Cl [GSK1576028] | 80 | 99.6 | 99.4 | 99.3 | 99 | 99.3 | 98.8 | 0 | 57 | 96.6 | 85 | 78 | 74 | 98.6 | 95.5 | 100 | 99.7 | 99.6 | 99.9 | 97.6
Cl.Cl.NCC(C(=O)Nc1cc(Br)c(-c2ccnc3[nH]ccc23)s1)c1ccccc1 (stereo not shown) [GSK1269851] | 97.6 | 29 | 48 | 0 | 55 | 81 | 41 | 0 | 33 | 16 | 44 | 34 | 0 | 0 | 0 | 81 | 34 | 26 | 12 | 2
COC(=O)Nc1nc2ccc(Oc3ccc(NC(=O)Nc4cc(C(F)(F)F)ccc4F)cc3)cc2n1C.Cl [GW692089] | 50 | 0 | 0 | 3 | 0 | 69 | 0 | 12 | 0 | 0 | 77 | 18 | 0 | 0 | 0 | 18 | 0 | 0 | 0 | 3
Cc1ccc(C(=O)N2CC[C@@H](O)C2)cc1-n1c(C)cc(OCc2ccc(F)cc2F)c(Br)c1=O | 0 | 66 | 11 | 0 | 0 | 0 | 0 | 0 | 0 | 0 | 0 | 0 | 0 | 0 | 0 | 0 | 0 | 0 | 0 | 0

Source: PMC5540273 (PLoS ONE, 2017)
